Pf growth 96h = P. falciparum growth inhibition at 96 hours; P. falciparum luciferase reporter growth, 96 h; Potency, µM (top dose mostly 28.7 µM), inactives show at the top dose activity change, negative = inhibition, most hits filed as inhibitors; 320,000 tested, 6.9% active; AID 504834; note: potency is the fitted concentration of half-maximal effect; % is set by controls: 0 for no effect and ±100 for the full control effect
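P. falciparum expressing integrated firefly luciferase grown in erythrocytes (2% hematocrit, 0.05% parasitemia final) with compounds for 96 hours at 37 C, 5% CO2. Growth inhibition read as loss of luminescence after adding luciferase detection reagent.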
Cycloheximide cs = affects cycloheximide protein synthesis inhibition readout, counter-screen | cell reporter, cycloheximide protein synthesis inhibition counterscreen | max response, % | 300,000 tested, 12% active | AID 2314; in the data active = max response mostly above about 13%, no sharp cut-off; inactive = mostly below about 14%; note: read at 38.3 µM for the half of the compounds with a filed dose; 0% is about no effect
LmPK inhibitor = LmPK (Leishmania mexicana) enzyme inhibition. AID 1721. purified LmPK, Kinase-Glo ATP luminescence, 1 h. 290,000 tested, 0.37% active. Potency, µM (top dose mostly 57.5 µM), for inactives: top-dose activity change, negative = inhibition, most hits filed as inhibitors; note: potency is the fitted concentration of half-maximal effect; % is set by controls: 0 for no effect and ±100 for the full control effect
Target sequence (Q27686 whole entry, looked up): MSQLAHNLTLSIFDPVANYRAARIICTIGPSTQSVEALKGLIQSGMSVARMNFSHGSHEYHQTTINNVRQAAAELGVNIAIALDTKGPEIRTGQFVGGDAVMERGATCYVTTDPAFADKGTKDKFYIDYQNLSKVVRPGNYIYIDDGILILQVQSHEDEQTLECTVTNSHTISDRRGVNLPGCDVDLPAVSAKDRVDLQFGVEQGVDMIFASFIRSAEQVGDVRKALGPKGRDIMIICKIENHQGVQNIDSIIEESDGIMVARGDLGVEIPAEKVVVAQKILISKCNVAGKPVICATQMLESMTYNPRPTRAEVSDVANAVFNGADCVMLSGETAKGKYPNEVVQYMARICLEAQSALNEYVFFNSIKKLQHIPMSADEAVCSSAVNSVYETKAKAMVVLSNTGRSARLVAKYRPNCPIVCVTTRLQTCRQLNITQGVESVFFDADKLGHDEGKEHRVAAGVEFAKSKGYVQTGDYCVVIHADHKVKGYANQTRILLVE
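Purified LmPK (0.1 nM) converted ADP (0.1 mM) to ATP with PEP (0.5 mM) in imidazole buffer pH 7.2 with KCl and MgCl2, 1 h at room temperature. ATP was read by Kinase-Glo luminescence; data normalized to uninhibited and no-enzyme controls.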
Shiga toxin inh = inhibitors of Shiga toxin in Vero cells | Vero cells, Shiga toxin protein synthesis inhibition reporter | inhibition, % at 38.7 µM | 290,000 tested, 9.2% active | AID 2315; in the data active = inhibition mostly above about 28%, no sharp cut-off; inactive = mostly below about 43%; note: 0% is about no effect
Pf growth 48h = P. falciparum growth inhibition at 48 hours (one generation). P. falciparum luciferase growth in erythrocytes, 48 h. Potency, µM (highest dose often 28.7 µM), for the others: top-dose activity change, negative = inhibition, most hits filed as inhibitors. 310,000 tested, 5.9% active. AID 504832; note: potency is the fitted concentration of half-maximal effect; % is set by controls: 0 for no effect and ±100 for the full control effect
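Growth was read as firefly luciferase luminescence after a 48 h, 37 C, 5% CO2 exposure of compounds to reporter-bearing P. falciparum cultures (0.1% parasitemia, 2% hematocrit final) in Albumax-supplemented RPMI 1640.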
Numbers without * were called inactive; i = inactive; ? = inconclusive; . = no result given; + = active, no number; [ ] = another dose, or the depositor's remark. Only some compounds are listed: those with a hit (about 22% of all), similar ones and a draw of the others. Unless noted, calls come from the whole dose curve; as a rule, active = well fitted inhibition curve with a large enough effect; inconclusive = small, poorly fitted or top-dose-only effect, or another doubt; inactive = no such curve, though single readings can be large or run the other way.

SMILES	Pf growth 96h	Cycloheximide cs	LmPK inhibitor	Shiga toxin inh	Pf growth 48h
Cc1ccc(C(c2nnnn2CCc2ccccc2)N2CCC(C)CC2)cc1 (configuration not stated)	0.8%	15.3*	2.9%	21.5	7.38µM*
CN(C)CCN(C(=O)c1ccccc1Cl)c1nc2c(Cl)cccc2s1	?	-1.3	5.2%	9.5	?
COc1ccc(Cl)cc1N(CC(=O)N1CCCCCC1)S(C)(=O)=O	-1.0%	-2.2	-4.7%	-4.1	12.5%
N#Cc1ccccc1CSc1ccccn1	14.2%	-4.2	-0.5%	23.4	-17.2%
Cc1cc(C(=O)COC(=O)CN(C)S(=O)(=O)c2ccc(Cl)cc2)c(C)n1Cc1cccs1	12.3%	11.8	1.0%	25.6	-15.7%
Nc1[nH]c(=O)[nH]c(=O)c1N=Nc1ccc(C(=O)O)cc1	10.8%	-4.5	-10.4%	5.0	-11.3%
CCN(C(=O)Cn1c(=O)n2nc(CCn3nc(C)cc3C)nc2c2ccccc21)c1cccc(C)c1	2.62µM*	-1.6	3.0%	-12.5	31.2%
Cc1cc2oc(=O)cc(CN3CCc4ccccc43)c2cc1Cl	?	-4.6	2.9%	-3.6	2.8%
O=C(CSc1nccn(-c2cccc(F)c2)c1=O)Nc1ccc(Cl)cc1F	6.5%	-4.3	3.1%	30.1	22.4%
O=[N+]([O-])c1ccccc1/C=C/C=N/Nc1nc(N2CCCCC2)nc(N2CCCCC2)n1	?	-2.7	-0.8%	20.4	-13.9%
COC(=O)[C@@]1(Cc2ccc(F)cc2)[C@H]2c3cc(C(=O)N(C)C)n(C[C@H](O)CO)c3C[C@H]2CN1C(=O)c1ccccc1	?	-1.5	2.0%	-8.9	-29.7%
O=C(O)c1ccc(NC2=Nc3cccc4cccc2c34)cc1	0.0%	23.0*	1.1%	69.4*	29.2%
Cc1ccccc1C(=O)NNC(=O)/C=C\C(=O)O	0.0%	38.4*	2.9%	83.1*	33.5%
Cc1cc(C)n(S(=O)(=O)c2cc(Cl)ccc2Cl)n1	0.0%	-2.2	-0.8%	-17.1	10.4µM*
CCOC(=O)N1CCC(Nc2c(N3CCN(c4cc(Cl)ccc4C)CC3)c(=O)c2=O)CC1	4.65µM*	-4.9	14.9%	-11.4	.
Cc1cc(C(=O)C(C)Cl)c(C)n1Cc1ccco1 (configuration not stated)	2.5%	8.1	8.1%	-7.3	-14.5%
O=C(Nc1ccc(Cl)c(Cl)c1)Nc1nccs1	-99.8%	33.5*	-7.9%	68.9*	?
CC(C)Oc1ccc(S(=O)(=O)N2CCOCC2)cc1NC(=O)CC1CCCC1	8.28µM*	.	.	.	9.28µM*
Cc1ccc(OCCCC(=O)Nc2cc(S(=O)(=O)N3CCOCC3)ccc2N2CCOCC2)cc1	-30.2%	.	.	.	10.4µM*
COc1ccccc1CNC(=O)CCNS(=O)(=O)c1ccc2[nH]c(=O)oc2c1	-14.1%	-0.5	-11.5%	7.0	?
C[C@@H]1O[C@H](O[C@@H]2C(O)[C@H](O)[C@@H](CO)O[C@H]2Oc2cc(O)c3c(=O)cc(-c4ccc(O)cc4)oc3c2)[C@H](O)[C@H](O)[C@H]1O (some centres not stated)	.	-6.8	.	-13.2	.
O=C(c1cc2cc(F)ccc2[nH]1)N1CCN(C(=O)c2ccco2)CC1	?	7.9	5.6%	-1.2	?
COc1ccc(CCNC(=O)c2noc(C)c2[N+](=O)[O-])cc1OC	46.0%	-6.3	6.0%	3.9	-4.1%[0.00184 µM]
CCC1C(=O)NCCN1C(=O)c1cccc(OC2CCN(S(=O)(=O)N(C)C)CC2)c1 (configuration not stated)	31.5%	38.4*	-2.4%	52.1	7.8%
Cc1ccc(-n2nc3c(=O)n(C(C)C(=O)NCc4ccc(Cl)cc4)nc(C)c3c2C)cc1 (configuration not stated)	1.65µM*	15.2	3.8%	-7.4	?
SMILES	Pf growth 96h	Cycloheximide cs	LmPK inhibitor	Shiga toxin inh	Pf growth 48h
COc1cccc(S(=O)(=O)N2CCN(Cc3ccc4c(c3)OCO4)CC2)c1	?	0.7	3.8%	-15.2	14.2%
O=C(COC(=O)Cn1cc(C(F)(F)F)ccc1=O)Nc1ccc(Br)cc1F	30.5%	.	.	.	8.8%
Cc1ccc(S(=O)(=O)N2CCN(CC(=O)N(CC(C)C)c3c(N)n(CC(C)C)c(=O)[nH]c3=O)CC2)c(C)c1	4.15µM*	-1.1	-2.7%	-12.2	?
COc1ccc(C2(O)CC3CCC(C2)N3c2cc(C)nc(-c3ccccc3)n2)cc1 (configuration not stated)	.	15.3	3.2%	-18.9	11.7µM*
Cc1ccc(S(=O)(=O)NCC(=O)OCc2cc(=O)oc3cc(C)ccc23)cc1	0.5%	.	.	.	-8.3%
CN(Cc1ccccn1)C(=O)c1ccc2nc(Cc3cccc(Cl)c3)oc2c1	?	12.5	-12.4%	-18.7	-1.1%
O=c1cc(-c2ccco2)oc2c1ccc1ccccc12	70.8%	3.3	4.9%	24.3	.
Cc1nc2sccn2c(=O)c1S(=O)(=O)N1CCN(c2ccccc2)CC1	14.1%	-2.9	-1.4%	-3.1	-8.5%
OCCC1CN(C2CCC2)CCN1Cc1ccc(F)c(F)c1 (configuration not stated)	11.7µM*	-1.4	-0.3%	-14.5	-1.4%
O=C(Nc1ccc(Cl)cn1)c1cccc2ccccc12	5.1%	18.2*	9.1%	.	29.9%
COC(=O)c1cn(CC(=O)Nc2ccc(F)cc2)c2ccccc12	105.7%	-0.9	4.0%	11.7	23.3%
CCN(CC)c1ccc(C(=O)OCc2cc(=O)oc3cc(O)ccc23)cc1	4.65µM*	-4.4	-4.9%	-2.3	?
Cc1ccc(O)c(-c2cc(C(=O)Nc3cccnc3)[nH]n2)c1	2.94µM*	31.1*	-3.8%	79.8*	3.7µM*
O=c1c(-c2ccc(F)cc2)coc2c3c(ccc12)OCCO3	1.1%	44.3*	-6.7%	87.1*	103.6%
CC(C)CN1CCN(CC#Cc2ccccc2)CC1CCO (configuration not stated)	11.7µM*	6.2	5.4%	21.8	27.5%
CCc1ccc(CN(C)C(=O)C2CCC(=O)N(CC3CCCCC3)C2)cc1 (configuration not stated)	13.1µM*	38.4*	-3.3%	11.1	?
CCOc1ccc(N(CC(=O)NCc2ccc(F)cc2)C(=O)c2snc(C(N)=O)c2N)cc1	-12.8%	-2.7	-1.1%	-7.2	4.4%
CCCC(c1nnnn1CCc1ccccc1)N1CCC(C(N)=O)CC1 (configuration not stated)	4.15µM*	0.7	1.5%	-6.6	-16.8%
CN(Cc1ccccc1)CC(O)COc1ccc(CNCc2nccn2C)cc1 (configuration not stated)	6.2%	-2.2	3.8%	-13.6	?
COc1ccc(C23CC4CC(CC(C(=O)O)(C4)C2)C3)c(F)c1	-6.7%	-4.1	-2.8%	-3.2	17.8%
COc1ccc(OC)c(-c2nnc3n2N=C(c2c(OC)cccc2OC)CS3)c1	.	0.7	.	-5.0	.
Cc1cccc(NC(=O)CSCC(=O)Nc2sccc2C#N)c1	2.3%	.	.	.	?
CC(C)(C)c1ccc(CNc2cc(N3CCOCC3)ccc2[N+](=O)[O-])cc1	0.0%	-3.2	1.9%	-12.9	13.1µM*
